{"source": "PubChem BioAssay", "note": "A number with no mark means an inactive call. How the calls were made is not given here.", "data": [{"molecular_target": "Pantothenate synthetase (Mycobacterium tuberculosis (strain ATCC 25618 / H37Rv)) (UniProt P9WIL5)", "sequence (P9WIL5 whole entry, looked up)": "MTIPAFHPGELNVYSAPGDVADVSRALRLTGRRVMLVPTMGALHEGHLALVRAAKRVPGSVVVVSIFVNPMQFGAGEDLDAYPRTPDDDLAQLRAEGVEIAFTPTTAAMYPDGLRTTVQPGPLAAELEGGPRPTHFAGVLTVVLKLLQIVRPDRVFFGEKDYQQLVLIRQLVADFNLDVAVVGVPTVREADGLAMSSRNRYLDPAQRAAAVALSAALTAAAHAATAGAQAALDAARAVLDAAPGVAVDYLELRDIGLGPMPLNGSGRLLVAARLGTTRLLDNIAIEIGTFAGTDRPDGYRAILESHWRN", "experiment": "Coupled enzyme confirmation of inhibitors against recombinant Mtb PanC (AID 375);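 further: 0% = full reaction with vehicle and 100% = no enzyme background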", "details": "coupled enzyme assay; at 10 µM, stronger effect = higher value", "units": {"inhibition": "%"}, "values": [{"smiles": "CCCCOCCCNC(=O)COc1ccccc1", "inhibition": 1}, {"smiles": "Cn1nc(-c2ccc(C(=O)N3CCN(c4ccccc4)CC3)cc2)c2ccccc2c1=O", "inhibition": 0}, {"smiles": "Cc1cc(NC(=O)CCCC(=O)Nc2ccc(F)cc2)no1", "inhibition": 4}, {"smiles": "Cn1nc(-c2ccc(C(=O)NCC3CCCO3)cc2)c2ccccc2c1=O", "note": "(configuration not stated)", "inhibition": 4}, {"smiles": "COc1cc(NC(=O)c2cc(-n3cnnc3)ccc2Cl)cc(OC)c1", "inhibition": 2}, {"smiles": "Nc1cc(C(=O)O)ccc1Nc1ccccc1", "inhibition": 0}, {"smiles": "Cc1noc(/C=C/N(C)C)c1S(=O)(=O)N1CCc2ccccc21", "inhibition": 0}, {"smiles": "O=C(CSc1nnnn1C1CCCC1)Nc1cccc(NC(=O)c2ccco2)c1", "inhibition": 5}, {"smiles": "CCOC(=O)c1cc2sc(C)cc2n1CC(=O)Nc1cccc(C)c1C", "inhibition": 0}, {"smiles": "CCCCCc1c(C)nc(SCC(=O)O)[nH]c1=O", "inhibition": 0}, {"smiles": "c1ccc(-c2cc(N3CCCCC3)ncn2)cc1", "inhibition": 0}, {"smiles": "Cc1cccc(N2C(=O)CC(N3CCN(Cc4ccc(Cl)cc4)CC3)C2=O)c1", "note": "(configuration not stated)", "inhibition": 0}, {"smiles": "COc1ccc(OC)c(C2C(C#N)=C(N)Oc3cc(C)[nH]c(=O)c32)c1", "note": "(configuration not stated)", "inhibition": 0}, {"smiles": "CCN(Cc1cc2cc(OC)ccc2[nH]c1=O)C(=O)c1ccncc1", "inhibition": 4}, {"smiles": "CCn1c(CCC(=O)Nc2nc3c(s2)CCCC3)nc2cc(S(=O)(=O)N(C)C)ccc21", "inhibition": 3}, {"smiles": "Cc1ccc(S(=O)(=O)Cc2ccc(C(=O)N3CCN(Cc4ccccc4)CC3)o2)cc1", "inhibition": 3}, {"smiles": "O=C(NCc1cccnc1)/C(=N\\O)c1ccccc1", "inhibition": 0}, {"smiles": "CCCn1c(N2CCN(CC(=O)NCc3cccs3)CC2)nc2ccccc21", "inhibition": 9}, {"smiles": "O=C(NC1CCCCC1)C(c1ccco1)N(Cc1cccnc1)C(=O)C1COc2ccccc2O1", "note": "(configuration not stated)", "inhibition": 2}, {"smiles": "COc1cc(NC(=O)C2CC(c3cccc(OC)c3OC)=NO2)cc(OC)c1OC", "note": "(configuration not stated)", "inhibition": 0}, {"smiles": "COc1ccc(C(=O)NCCCCCC(=O)O)cc1OC", "inhibition": 0}, {"smiles": "COc1ccc(C(=O)NC(=O)CSc2nnc(-c3ccco3)n2-c2ccccc2)cc1", "inhibition": 0}]}]}
